From PubChem BioAssay AID485281 (National Center for Advancing Translational Sciences (NCATS), 2010)
Out of some 350,000 compounds screened, about 260 (0.074%) were called active. Where a call stands in place of a potency, no number is given. About 8% were inconclusive and are not listed. This is one part of a sample in which actives are shown more often than they occur. Calls follow the shape of the dose curve; as a rule, active = well fitted inhibition curve with a large enough effect; inconclusive = small, poorly fitted or top-dose-only effect; inactive = no such curve, though single readings can be large or run the other way.

The compounds below were run against Ferritin light chain (Equus caballus) (UniProt P02791) (assay: qHTS Assay for Identification of Novel General Anesthetics). Settings: apoferritin/1-aminoanthracene competitive binding, fluorescence; series mostly up to 77.5 µM.
Text: Source: NIH Chemical Genomics Center [NCGC]
Assay Submitter: Roderic Eckenhoff, University of Pennsylvania
Screening Center PI: Christopher P. Austin, NIH
Probe Development: NIH Chemical Genomics Center [NCGC]
Anesthetic development has remained a largely empirical process. There are growing concerns about the cognitive effects of known general anesthetics and acceleration of the onset of neurodegenerative disease. The compounds' toxicity and multiple specific binding targets in the mammalian brain [4] has made them less attractive as drug leads. In this assay, a GABAergic mimetic model system, apoferritin and a profluorescent 1-aminoanthracene ligand (1-AMA), was used to construct a competitive binding assay for identification of novel general anesthetics. The assay was validated for 1-AMA using other known anesthetics, such as isoflurane (CID:3763) and propofol (CID: 4943), [6].
[1] S.L. Bianchi, T. Tran, C. Liu, S. Lin, Y. Li, J.M. Keller, R.G. Eckenhoff, and M.F. Eckenhoff, Brain and behavior changes in 12-month-old Tg2576 and nontransgenic mice exposed to anesthetics. Neurobiol Aging 29 (2008) 1002-10.
[2] Z. Xie, Y. Dong, U. Maeda, R.D. Moir, W. Xia, D.J. Culley, G. Crosby, and R.E. Tanzi, The inhalation anesthetic isoflurane induces a vicious cycle of apoptosis and amyloid beta-protein accumulation. J Neurosci 27 (2007) 1247-54.
[3] P. Honegger, and J.M. Matthieu, Selective toxicity of the general anesthetic propofol for GABAergic neurons in rat brain cell cultures.
[4] M.F. Eckenhoff, K. Chan, and R.G. Eckenhoff, Multiple specific binding targets for inhaled anesthetics in the mammalian brain. J Pharmacol Exp Ther 300 (2002) 172-9.
[5] C.A. Butts, J. Xi, G. Brannigan, A.A. Saad, S.P. Venkatachalan, R.A. Pearce, M.L. Klein, R.G. Eckenhoff, and I.J. Dmochowski, Identification of a fluorescent general anesthetic, 1-aminoanthracene. Proc Natl Acad Sci U S A 106 (2009) 6501-6.
[6] W.A. Lea, J. Xi, A. Jadhav, L. Lu, C.P. Austin, A. Simeonov, and R.G. Eckenhoff, A high-throughput approach for identification of novel general anesthetics. PLoS One 4 (2009) e7150.
Three uL of reagents (free 1-AMA (50% saturated solution of 1-aminoanthracene
in PBS) in columns 3, 4 as negative control and 1-AMA/apoferritin mixture (10 uM horse-spleen apoferritin in 50% saturated 1-aminoanthracene in PBS) in columns 1, 2, 5-48) was dispensed into 1536-well Greiner black assay plates. Compounds (23 nL) were transferred via Kalypsys pintool equipped with 1,536-pin array (10 nL slotted pins, V&P Scientific, San Diego, CA). Titration of the positive control, propofol, were delivered via pin transfer from separate control plates to the 2nd column of each assay plate. The starting concentration of the control, dissolved in DMSO, was at 160 mM, followed by two-fold dilution points in duplicate, for a total of 16 concentrations. The plates were incubated for 10 min at room temperature, and then read on an EnVision HTS multilabel reader (Perkin-Elmer, Waltham, MA) (end point read, 3 min/plate) using Fura2 BFP excitation filter (380 nm, bandwidth 10 nm) and fluorescein emission filter (535 nm, bandwidth 25 nm) set. A LANCE/DELFIA dichroic mirror with a cutoff wavelength at 400 nm was used to maximize signal accuracy and strength. Vehicle-only plates, with DMSO being pin-transferred to the entire column 5-48 compound area, were inserted uniformly at the beginning and the end of each library in order to monitor for and record any shifts in the background. Activity was computed as the normalized fluorescence response relative to free 1-AMA and 1-AMA/apoferritin complex values. Concentration-effect relationships were derived by using curve fitting algorithms developed in-house (http://ncgc.nih.gov/pub/openhts/). A four parameter Hill equation was fitted to the concentration-response data by minimizing the residual error between the modeled and observed responses.
Also: nearly all actives have a fitted effect of over 20% in size.
Potency is read from the fitted curve at half-maximal effect.

Chain of Ferritin light chain (Equus caballus) (P02791 2-175 limits assumed): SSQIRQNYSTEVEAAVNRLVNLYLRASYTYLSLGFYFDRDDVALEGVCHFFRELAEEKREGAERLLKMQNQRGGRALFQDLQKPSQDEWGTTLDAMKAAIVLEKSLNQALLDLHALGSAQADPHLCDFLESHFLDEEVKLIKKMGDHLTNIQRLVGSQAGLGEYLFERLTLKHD

With `O=C(c1cnn(-c2ccc(F)cc2)c1-n1cccc1)N1CCN(c2ccc(F)cc2)CC1` as the compound, how does the Potency read?
Its Potency is “inactive”.

For `COc1cc(NC(=O)c2cc3ccc4cccnc4c3[nH]2)cc(OC)c1OC`, which Potency is on record?
Its Potency is “inactive”.

Which Potency does the source give for `Cc1ccc(Cl)cc1NC(=O)C(C)n1nnc2sc(-c3ccccc3)cc2c1=O` (centres undefined) here?
The Potency was “inactive”.

Which Potency does the source give for `CCCSc1nsc(N)n1` here?
The Potency was “inactive”.

For `O=C(NCCCN1CCN(c2cccc(Cl)c2)CC1)c1nnc(Cc2ccc(F)cc2Cl)o1`, which Potency is on record?
The Potency was “inactive”.

How did the Potency turn out when `Nc1nonc1C(=O)NCCc1ccccc1` was run?
The Potency was 17.8 µM (active).

`CCc1ccccc1OCCSc1nc(-c2cccs2)nc2cc(=O)[nH]n12` was tested. Which Potency did it give?
The Potency was “inactive”.

With `COc1ccc(NC(=O)c2ccco2)cc1NC(=O)COc1ccc(C)c(C)c1` as the compound, how does the Potency read?
Its Potency is “inactive”.

With `CC(=O)N1CCc2cc(S(=O)(=O)NC(Cc3ccccc3)C(=O)NCc3ccc(C)cc3)ccc21` (centres undefined) as the compound, how does the Potency read?
The Potency was “inactive”.

How did the Potency turn out when `CCc1ccc(NC(=O)C2CCCN2S(=O)(=O)c2ccc3nc(-c4ccccc4)[nH]c3c2)cc1` (centres undefined) was run?
The Potency was “inactive”.

For `CCOc1ccc(N(C)S(=O)(=O)c2cc(-c3cnc(C)o3)ccc2OC)cc1`, which Potency is on record?
The Potency was “inactive”.

Which Potency does the source give for `CCOc1cccc2c1N[C@@H](c1ccc(C(=O)O)cc1)[C@H]1CC=C[C@@H]21` here?
Its Potency is “inactive”.

For `Cc1ccc(-c2cc(N)n(Cc3cccc(Cl)c3)n2)cc1`, which Potency is on record?
Its Potency is “inactive”.

Which Potency does the source give for `CC(=O)c1ccc(NC(=O)CSc2c(C(C)C)cnc3c2c(=O)n(C)c(=O)n3C)cc1` here?
The Potency was “inactive”.

How did the Potency turn out when `O=C(CSc1nccn1C1CCCC1)Nc1cc(C(F)(F)F)ccc1Cl` was run?
The Potency was “inactive”.

How did the Potency turn out when `Cc1nccn1CCCNC(=O)CC1C(=O)NCCN1Cc1ccc(Cl)c(F)c1` (centres undefined) was run?
Its Potency is “inactive”.

`Nc1nc(SC23CC4CC(CC(C4)C2)C3)ns1` was tested. Which Potency did it give?
The Potency was “inactive”.

How did the Potency turn out when `CCCOc1ccc(C(=O)Nc2ccc3oc(-c4cccc(Cl)c4Cl)nc3c2)cc1` was run?
Its Potency is “inactive”.

`COc1ccc(CCn2cc3c(c2-c2ccc(Br)cc2)c(=O)n(C)c(=O)n3C)cc1OC` was tested. Which Potency did it give?
The Potency was “inactive”.

How did the Potency turn out when `CCOc1cc(-c2nnc(SCC(=O)NC3CCCCC3)nc2-c2ccc(OC)c(OCC)c2)ccc1OC` was run?
The Potency was “inactive”.

With `COc1ccc(-n2ccnc(NCCc3ccc(Cl)cc3)c2=O)cc1OC` as the compound, how does the Potency read?
The Potency was “inactive”.

`Cc1ccc(NC(=O)c2ccc3[nH]c(C)cc(=O)c3c2)c(C)c1` was tested. Which Potency did it give?
The Potency was “inactive”.

`COc1ccc(-c2noc(CSc3nc4ccc(C)cc4[nH]3)n2)cc1` was tested. Which Potency did it give?
Its Potency is “inactive”.

How did the Potency turn out when `O=S(=O)(NCC(c1ccccc1)N1CCc2ccccc21)c1ccccc1` (centres undefined) was run?
The Potency was “inactive”.

Which Potency does the source give for `Cc1ccc(F)c(NC(=O)CCc2ccccc2)c1` here?
The Potency was 12.6 µM (active).

How did the Potency turn out when `O=C(O)c1c(CNCc2cccc(F)c2)c2ccccc2n1Cc1ccccc1` was run?
Its Potency is “inactive”.

For `COc1ccc(CCNC(=O)c2ccc3c(c2)nc(C)n3-c2ccc(Br)cc2)cc1OC`, which Potency is on record?
The Potency was “inactive”.

With `O=S(=O)(NCCc1nnc2ccc(SCc3ccc(Cl)cc3Cl)nn12)c1ccccc1` as the compound, how does the Potency read?
Its Potency is 17.8 µM (active).

With `COc1ccccc1CNC(=O)CCn1c(=O)c2ccccc2n(CC(=O)Nc2cccc(Cl)c2)c1=O` as the compound, how does the Potency read?
Its Potency is “inactive”.

Which Potency does the source give for `COC(=O)CSc1ccc2nnc(CCNS(=O)(=O)c3ccc(C)cc3)n2n1` here?
Its Potency is “inactive”.

With `Cc1ccccc1C(=O)N(Cc1ccc(N(C)C)cc1)CC1CCCO1` (centres undefined) as the compound, how does the Potency read?
Its Potency is “inactive”.

Which Potency does the source give for `Cc1cccc(N2CCN(C3=C(c4ccccc4)C(=O)c4ccccc43)CC2)c1C` here?
The Potency was “inactive”.

`CCN(CC)c1ccc(NS(=O)(=O)c2cc(-c3cc(C)no3)ccc2C)c(C)c1` was tested. Which Potency did it give?
The Potency was “inactive”.

Which Potency does the source give for `CCCn1c2ccccc2c2cnn(CC(=O)NCC3CCN(Cc4ccc(C)cc4)CC3)c(=O)c21` here?
Its Potency is “inactive”.

For `CCOc1ccc(C(=O)Nc2ccc3nc4c(c(Nc5ccccc5OC)c3c2)CCCC4)cc1`, which Potency is on record?
Its Potency is “inactive”.

Which Potency does the source give for `Cc1ccc2nc(-c3ccc(C)c(NC(=O)Cc4ccccc4)c3)oc2c1` here?
Its Potency is “inactive”.

Which Potency does the source give for `COc1cccc(C(c2c(O)cc(C)n(Cc3ccco3)c2=O)N2CCN(c3ccccc3)CC2)c1` (centres undefined) here?
The Potency was “inactive”.

Which Potency does the source give for `CCC1CN(S(=O)(=O)c2cc(-c3cc(C)no3)ccc2C)c2cc(C)ccc2O1` (centres undefined) here?
The Potency was “inactive”.

Which Potency does the source give for `CCOc1cc(C2c3c(-c4ccc(Br)cc4)n[nH]c3C(=O)N2c2ccc(Cl)cc2)ccc1O` (centres undefined) here?
The Potency was “inactive”.

For `O=C(NCC(c1ccc2c(c1)OCO2)N1CCN(c2ccccc2)CC1)C(=O)Nc1ccccc1F` (centres undefined), which Potency is on record?
Its Potency is “inactive”.

How did the Potency turn out when `Cc1ccc(F)c(NC(=O)CCOc2ccccc2C)c1` was run?
Its Potency is “inactive”.

How did the Potency turn out when `CC(C)c1ccc(S(=O)(=O)Nc2ccc(O)c(Sc3nc4ccccc4s3)c2)cc1` was run?
Its Potency is “inactive”.

With `CCOc1ccc(N(CC)S(=O)(=O)N2CCCC(C(=O)NCc3ccc(SC)cc3)C2)cc1` (centres undefined) as the compound, how does the Potency read?
Its Potency is “inactive”.

For `CCC(=O)N1CCc2cc(S(=O)(=O)NC(Cc3ccccc3)C(=O)NCc3ccccc3)ccc21` (centres undefined), which Potency is on record?
The Potency was “inactive”.

How did the Potency turn out when `COc1ccc(-c2cn3c(C)c(C(=O)Nc4cc(C)cc(C)c4)sc3n2)cc1` was run?
Its Potency is “inactive”.

`O=C(NCc1ccccc1)C(=O)NCC(c1ccco1)S(=O)(=O)c1ccc(Cl)cc1` (centres undefined) was tested. Which Potency did it give?
Its Potency is “inactive”.

For `CC(C)c1ccc(NC(=O)C2CCN(c3nc(-c4ccc(C(C)C)cc4)no3)CC2)cc1`, which Potency is on record?
The Potency was “inactive”.

`Cc1cc(O)c(C(c2ccccc2)N2CCN(c3ccccc3F)CC2)c(=O)n1Cc1ccco1` (centres undefined) was tested. Which Potency did it give?
Its Potency is “inactive”.

How did the Potency turn out when `Cc1ccc(S(=O)(=O)NCCc2nnc3ccc(SCc4cccnc4)nn23)cc1` was run?
The Potency was “inactive”.

For `COc1cc(C(=O)Nc2ccc(-n3c(C)nc4ccccc4c3=O)cc2)cc(OC)c1OC`, which Potency is on record?
Its Potency is “inactive”.

Which Potency does the source give for `COc1cc(OC)c(OC)cc1/C=C/c1nc2ccccc2c(=O)n1-c1ccc(Br)c(C)c1` here?
The Potency was “inactive”.

Which Potency does the source give for `CNC(=O)c1ccc(-c2nc(CN3CCc4ccccc43)c(C)o2)cc1` here?
The Potency was “inactive”.

How did the Potency turn out when `COc1ccc(N2CCN(C(=O)C3CCCN(C(=O)c4cc5sccc5n4C)C3)CC2)cc1` (centres undefined) was run?
The Potency was “inactive”.

Which Potency does the source give for `CSc1ccc(C2c3c(oc4ccccc4c3=O)C(=O)N2CCCN2CCOCC2)cc1` (centres undefined) here?
Its Potency is “inactive”.

For `c1cnc(NC2C3CC4CC(C3)CC2C4)nc1` (centres undefined), which Potency is on record?
Its Potency is 5.62 µM (active).

`Cc1c(Cl)cccc1NC(=O)Cn1cc(C(=O)c2cccs2)c2ccccc21` was tested. Which Potency did it give?
The Potency was “inactive”.

With `CN1C(=O)c2ccccc2Sc2ccc(NC(=O)Cc3ccc(Cl)cc3)cc21` as the compound, how does the Potency read?
The Potency was “inactive”.

For `Cc1ccc(C(=O)Nc2ccc(OCc3cc(=O)n4c5c(sc4n3)CCCC5)cc2)cc1`, which Potency is on record?
Its Potency is “inactive”.

Which Potency does the source give for `O=S(=O)(c1ccccc1)c1nc(-c2ccc(Cl)cc2Cl)oc1N1CCCCC1` here?
The Potency was “inactive”.

`Cn1c(C(=O)N2CCC(C(=O)N3CCN(c4ccccc4)CC3)CC2)cc2sccc21` was tested. Which Potency did it give?
Its Potency is “inactive”.

For `COc1ccc(CC(=O)NCCc2sc3nc(-c4ccc(OC)cc4)nn3c2C)cc1`, which Potency is on record?
Its Potency is “inactive”.

Which Potency does the source give for `CC(C)(C)OC(=O)N1CCC(c2c(C(=O)NCCc3ccsc3)cnn2-c2ccc(F)cc2F)CC1` here?
The Potency was “inactive”.

For `CCCn1c2ccccc2c2cnn(CC(=O)N(C)c3ccccc3CC)c(=O)c21`, which Potency is on record?
The Potency was “inactive”.

With `COc1ccc(N(CC(=O)NCCc2ccc(Cl)cc2)S(=O)(=O)c2c(C)nn(C)c2C)cc1` as the compound, how does the Potency read?
The Potency was “inactive”.
